# Data reported in PubChem BioAssay (NCI).
# Compounds without any hit were thinned out: in the full panel of roughly 83,000, 20% have a hit.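 48-hour exposure, single concentration, 96-well plates; percent growth endpoint where 0 means no net growth. Active: below 10.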 A number with no mark means an inactive call. Calls of active or inactive are those of the source.
# What was measured:
# Test in all cases: NCI-60 one-dose screen, 48 h (100 = growth as untreated, 0 = no growth, -100 = all killed)
# Settings in all cases: 10 µM unless noted
# NCI-H23 lung = tested on: NCI-H23 lung
# NCI-H226 lung = tested on: NCI-H226 lung
# NCI-H322M lung = tested on: NCI-H322M lung
# HOP-62 NSCLC = tested on: HOP-62 NSCLC
# NCI-H460 lung = tested on: NCI-H460 lung
# HOP-92 NSCLC = tested on: HOP-92 NSCLC
# NCI-H522 lung = tested on: NCI-H522 lung
# A549/ATCC NSCLC = tested on: A549/ATCC NSCLC
# 786-0 renal = tested on: 786-0 renal
# COLO 205 colon = tested on: COLO 205 colon
# DU-145 prostate = tested on: DU-145 prostate
# K-562 leukemia = tested on: K-562 leukemia
# MALME-3M melanoma = tested on: MALME-3M melanoma
# MDA-MB-231 breast = tested on: MDA-MB-231 breast
# RXF 393 renal = tested on: RXF 393 renal
# SF-268 CNS = tested on: SF-268 CNS
# SF-295 CNS = tested on: SF-295 CNS
# SF-539 CNS = tested on: SF-539 CNS
# UACC-257 melanoma = tested on: UACC-257 melanoma
# M14 melanoma = tested on: M14 melanoma
Compound,growth (NCI-H23 lung),growth (NCI-H226 lung),growth (NCI-H322M lung),growth (HOP-62 NSCLC),growth (NCI-H460 lung),growth (HOP-92 NSCLC),growth (NCI-H522 lung),growth (A549/ATCC NSCLC),growth (786-0 renal),growth (COLO 205 colon),growth (DU-145 prostate),growth (K-562 leukemia),growth (MALME-3M melanoma),growth (MDA-MB-231 breast),growth (RXF 393 renal),growth (SF-268 CNS),growth (SF-295 CNS),growth (SF-539 CNS),growth (UACC-257 melanoma),growth (M14 melanoma)
COc1cc(CNc2oc(-c3ccccc3)c(-c3ccccc3)c2C#N)cc(CN2CCN(C)CC2)c1O,73.1%,88%,89.2%,79.2%,33.4%,43.9%,71.5%,56.8%,67.2%,54.3%,59.9%,-9.86% (active),20.6%,75.3%,42.8%,69.8%,51.7%,71.3%,-4.26% (active),-62.2% (active)
Cc1cc(C)nc(SC2=C(Nc3cccc(Cl)c3C)C(=O)N(Cc3ccccc3)C2=O)n1,58.9% [30 µM],69.2% [30 µM],63.5% [30 µM],73% [30 µM],44% [30 µM],14.4% [30 µM],51.3% [30 µM],27.3% [30 µM],61.8% [30 µM],70.3% [30 µM],70.7% [30 µM],45.4% [30 µM],58% [30 µM],51.6% [30 µM],43.3% [30 µM],72% [30 µM],-5.72% [30 µM] (active),50.5% [30 µM],72.3% [30 µM],63.1% [30 µM]
Cc1cc(C)nc(SC2=C(Nc3cccc(Cl)c3)C(=O)N(Cc3ccccc3)C2=O)n1,82% [30 µM],83% [30 µM],88.8% [30 µM],90.3% [30 µM],62.5% [30 µM],-7.47% [30 µM] (active),67.9% [30 µM],26.4% [30 µM],72.1% [30 µM],78.2% [30 µM],79.6% [30 µM],51.8% [30 µM],91.9% [30 µM],61.2% [30 µM],72.6% [30 µM],66.8% [30 µM],-12.3% [30 µM] (active),69.7% [30 µM],71.7% [30 µM],74.8% [30 µM]
Cc1ccc2c(C(C[N+](=O)[O-])c3ccccc3F)c(-c3ccccc3)[nH]c2c1 (stereo not given),56.9%,58.6%,68.5%,36.2%,20.9%,45.8%,-17.2% (active),35.2%,56.7%,32.3%,66.2%,11.8%,46.1%,61.4%,63.6%,46.7%,17.6%,52.3%,46.9%,26.2%
O=C(/C=C/c1cccc([N+](=O)[O-])c1)c1ccc(O)c(CN2CCN(c3cc4c(cc3F)c(=O)c(C(=O)O)cn4C3CC3)CC2)c1,37.3%,60.8%,61.4%,43.7%,37.1%,59%,16.3%,32.2%,-11.2% (active),60.1%,22%,6.49% (active),78.2%,54.4%,-12.4% (active),43.2%,50.1%,12%,63.1%,9.3% (active)
COc1cccc(Nc2nc(SC)nc(-c3cccc([N+](=O)[O-])c3)c2C#N)c1,78.3%,19.3%,74%,27%,41.7%,62.9%,72.1%,28%,36.4%,82.1%,81.4%,85.4%,72.7%,65.8%,68.2%,88%,62.6%,81.4%,88.5%,83.4%
Cc1cc(NS(=O)(=O)c2ccc(-c3cnc(C4CC4)o3)cc2)ccc1Cl,24.3%,58.4%,44.7%,34.1%,7.65% (active),60.7%,-11.7% (active),15.3%,33.7%,-13.7% (active),14.3%,10.2%,46.3%,33.9%,-10.7% (active),49.4%,1.8% (active),-28.6% (active),45%,4.78% (active)
COc1cc(C(=O)Oc2ccccc2OC(=O)c2cc(OC)c(OC)c(OC)c2)cc(OC)c1OC,86.8%,107%,108%,88.1%,114%,83.4%,89.6%,85.3%,118%,103%,109%,100%,130%,85.5%,89.5%,84%,115%,88.5%,86.7%,116%
COc1cccc(-c2nc3sccn3c2-c2ccnc(NCCCNS(=O)(=O)c3cccc(F)c3)c2)c1,21.3%,19.1%,72%,33.4%,44.9%,49.5%,18.1%,18.1%,52.6%,19%,31.9%,11.4%,28.1%,65.4%,66.7%,40.9%,9.57% (active),70%,20.6%,10.9%
COc1cc(/C=C/c2cc(O)c3cc(C(C)=O)c(=O)oc3c2)cc2c1O[C@]1(C)CC[C@@H](O)C(C)(C)[C@H]1C2,52.1%,76.4%,67.6%,50.4%,23%,33.2%,67.7%,52.2%,-1.22% (active),89.8%,53.4%,17.2%,25.4%,64.4%,-58.5% (active),35.8%,-63.3% (active),-33.3% (active),36.5%,-49.4% (active)
O=C(CCN1C(=O)/C(=C/c2ccc(Cl)cc2)SC1=S)NCCCN1CCOCC1,101%,98.2%,104%,101%,102%,102%,88.9%,102%,107%,108%,106%,97.8%,100%,100%,109%,95.7%,95.2%,93.7%,102%,103%
O=C1NC(=S)NC(=O)C1CC(=O)n1c(-c2ccccc2)nc2ccccc21,97.2%,86.1%,94%,79.9%,101%,108%,96.9%,97.7%,104%,111%,113%,98.6%,93%,88%,110%,93.8%,96.3%,94.1%,111%,99%
O=C1c2ccccc2C(=O)c2c1ccc1[nH]c(-c3cccs3)nc21,84.5%,91.9%,60.9%,102%,73.7%,80.8%,78.9%,66.7%,99.9%,103%,88.9%,80.7%,81.9%,70.9%,81%,87.6%,120%,77.5%,87.5%,106%
COC(=O)[C@]12CCC(C)(C)C[C@H]1[C@H]1C(=O)C[C@@H]3[C@@]4(C)c5c([nH]c6ccccc6c5=O)C(C)(C)[C@@H]4CC[C@@]3(C)[C@]1(C)CC2,65.8%,65.7%,90.4%,85.5%,66.8%,85.8%,45.1%,34.8%,86.3%,77.5%,86.5%,18.9%,88.1%,86.4%,65.7%,82%,35.6%,92.1%,57.4%,29%
COc1cccc(/C=C2\SC(=Nc3ccc(NC(C)=O)cc3)NC2=O)c1OC,92.2%,103%,94.3%,92.3%,99.7%,55.3%,89.2%,96%,67.9%,111%,85.1%,101%,107%,102%,83.1%,99%,81.3%,94.4%,100%,98.1%
